Results on 110 compounds are retold here after PubChem BioAssay AID588342 (National Center for Advancing Translational Sciences (NCATS), 2011).

Structures are written as SMILES. Out of some 360,000 compounds screened, about 25,000 (6.9%) were called active. A call without a number means that no potency is given here. Roughly 9% stayed inconclusive and do not appear here. Only a selection was taken, and actives are over-represented in it overall. Values without a mark were called inactive. The call rests on the fitted dose curve; in most records, active means well fitted inhibition curve with a large enough effect; inconclusive means small, poorly fitted or top-dose-only effect; inactive means flat fitted curve, though single readings scatter.
Potency means the concentration at half of the fitted maximal effect.

Sequence of Luciferin 4-monooxygenase (Photinus pyralis) (P08659 whole entry, looked up): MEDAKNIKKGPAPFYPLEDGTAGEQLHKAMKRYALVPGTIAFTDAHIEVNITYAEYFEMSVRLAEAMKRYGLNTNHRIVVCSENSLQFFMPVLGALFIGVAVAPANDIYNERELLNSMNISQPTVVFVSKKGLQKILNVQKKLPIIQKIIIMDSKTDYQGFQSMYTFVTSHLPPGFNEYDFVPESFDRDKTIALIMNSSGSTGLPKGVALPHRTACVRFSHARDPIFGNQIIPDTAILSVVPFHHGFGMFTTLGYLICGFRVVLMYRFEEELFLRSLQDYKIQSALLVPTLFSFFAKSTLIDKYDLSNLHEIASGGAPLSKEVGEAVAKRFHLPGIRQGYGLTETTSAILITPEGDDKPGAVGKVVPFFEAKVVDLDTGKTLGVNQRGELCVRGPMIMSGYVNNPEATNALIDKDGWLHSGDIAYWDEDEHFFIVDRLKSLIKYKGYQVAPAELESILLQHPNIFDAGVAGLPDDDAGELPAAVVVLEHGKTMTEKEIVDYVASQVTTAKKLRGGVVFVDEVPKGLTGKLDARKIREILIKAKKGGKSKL

This experiment deals with Luciferin 4-monooxygenase (Photinus pyralis) (UniProt P08659). Put plainly: qHTS profiling assay for firefly luciferase inhibitor/activator using purifed enzyme and Km concentrations of substrates (counterscreen for miR-21 project). Further: nearly all actives have a fitted effect of over 55% in size. Conditions: purified FLuc, luminescence inhibition; series mostly up to 57.5 µM. In a few lines:
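Purified P. pyralis luciferase (10nM final) with 10uM D-luciferin and 10uM ATP (Km levels) in 50mM Tris acetate pH 7.5, 10mM Mg acetate, 0.01% Tween-20, 0.05% BSA; qHTS 6-point titration, ~60 µM downward; luminescence read.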
For orientation: Quantitative high-throughput screening tests each substance at several concentrations.
For `O=C(NCc1ccc2c(c1)CCN2C(=O)c1ccccc1)c1ccccc1`, the Potency entry was “inactive”. Still for that read-out and setting: as for `Cc1ccc(NC(=O)c2cccnc2C(=O)Nc2ccc(C)cc2)cc1`, the entry is “inactive”; as for `O=C(COc1ncnc2c(Cl)cc(Cl)cc12)N1CCN(S(=O)(=O)c2ccccc2)CC1`, “inactive”; as for `CCc1ccccc1NC(=O)CSc1nc(C)c(C(=O)Nc2ccccc2)c(-c2ccc(Cl)cc2)c1C#N`, “inactive”. Regarding `CCOc1ccc(NC(=O)c2cnn(-c3ccccc3)c2-n2cccc2)cc1`, the Potency entry was “inactive”.

Turning to `COc1ccc(C2=NC(c3ccncc3)=Nc3ccc(Br)cc3N2)cc1`, the Potency result is “inactive”. With `CCNC(=O)c1ccc(OCC(=O)Nc2ccc(F)cc2)c(OC)c1`, the Potency entry was “inactive”. Regarding `CCCC[C@]12Cc3cc(OC)c(OC)cc3C(O1)C1=C(CC3(CCCCC3)OC1=O)O2`, the activity change, negative = inhibition is -0.0926% [at 11.5 µM]. Turning to `COC(=O)CC1=NN(c2nc(C)cc(C)n2)C(=O)C1`, the Potency entry is “inactive”. On the same count and under the same terms, as for `c1ccc(CN2CCC(N=C3NN=C(c4ccc5c(c4)OCCO5)CS3)CC2)cc1`, the entry is “inactive”. Regarding `COC(=O)C1CCN(C(=O)c2cc(=O)[nH]c3ccccc23)CC1`, the Potency result was “inactive”.

On to `C/C(=N\Nc1ncc(Cl)cc1Cl)c1cccs1`, for which the Potency was 9.53 µM (active). Same read-out and setting: as for `Cc1cccc(C(=O)OCC(=O)Nc2ccc(F)cc2)c1`, the entry is “inactive”; as for `Cn1cc(S(=O)(=O)N2CCCCCC2)cc1C(=O)N1CCN(c2ccc(F)cc2)CC1`, “inactive”. Same read-out and setting: as for `Cn1c(=O)oc2cc(S(=O)(=O)CCC(=O)NCCc3ccc(Cl)cc3)ccc21`, the entry is “inactive”; as for `CCc1ccc2oc(-c3ccc(NC(=O)c4cc5ccccc5o4)cc3)nc2c1`, “inactive”; as for `O=C(NCc1ccccc1)C(c1ccccc1)N(C(=O)c1csnn1)c1ccc(F)cc1` (stereo not given), “inactive”. The same measure, in the same setting: as for `O=C(NCc1ccccc1Cl)c1csc2c1CCCCC2`, the entry is “inactive”. Consider `C/C(=N\NC(=O)c1cccc([N+](=O)[O-])c1)c1cccnc1`, for which the Potency result was “inactive”. Still for that read-out and setting: as for `Cc1cc(C)cc(NC(=O)CSc2oc(-c3ccccc3)nc2S(=O)(=O)c2ccc(Cl)cc2)c1`, the entry is “inactive”.

Consider `O=C(CSc1nnc(C2CC2)n1Cc1ccccc1)Nc1cccnc1Cl`, for which the Potency entry was “inactive”. With `O=C(NC1CC(=O)N(c2ccc(F)cc2)C1)c1ccc(S(=O)(=O)N2CCCC2)cc1` (stereo not given), the Potency result was “inactive”. `O=C(NCC(=O)N1CCN(c2ccccc2O)CC1)c1ccc2ccccc2c1`: the Potency result is “inactive”. The same measure, in the same setting: as for `COc1ccccc1CCNC(=O)c1cccn1-c1nnc(N2CCCCC2)s1`, the entry is “inactive”; as for `O=C(COC(=O)/C=C/c1cn(-c2ccccc2)nc1-c1cccnc1)Nc1ccc(Cl)cc1Cl`, “inactive”; as for `CN1C(=O)c2ccc(NC(=O)C3CCCCC3)cc2C1=O`, “inactive”. The same measure, in the same setting: as for `Cc1cc2ncn(CCCCOc3ccccc3)c2cc1C`, the entry is “inactive”; as for `CC(C)NC(=O)c1nn(-c2ccccc2F)nc1CO`, “inactive”. Same read-out and setting: as for `COc1ccc(C(=O)NC(=S)NC2CCCCC2)cc1`, the figure is 15.1 µM (active).

On to `Cc1cc(=O)[nH]c(SCC(=O)Nc2ccc(Br)cc2)n1`, for which the Potency result is “inactive”. `COCCn1c(SCC(=O)Nc2ccc3c(c2)CCC3)nc2ccccc2c1=O`: the Potency result is “inactive”. The same measure, in the same setting: as for `COc1cc2ccccc2cc1C(=O)Nc1ccccc1C`, the figure is 8.49 µM (active); as for `CCc1nn(CC(=O)NCC(C)c2ccccc2)c(=O)c2cc3occc3n12` (stereo not given), “inactive”.

On to `CCC(=O)c1cc2c(cc1NC(=O)c1cccs1)OCCO2`, for which the Potency entry was “inactive”. The same measure, in the same setting: as for `N#Cc1c(N2CCCCC2)nc(N)c2c(N)nc(SCC(=O)O)cc12`, the figure is 8.49 µM (active); as for `CC(C)(C)NC(=O)CSc1nnc(NC(=O)CCc2ccccc2)s1`, “inactive”; as for `CC(=O)N1c2ccccc2CC1C(=O)N1CCN(c2ccc(F)cc2)CC1` (stereo not given), “inactive”. On to `CCOC(=O)Cc1csc(NC(=O)Nc2ccccc2)n1`, for which the Potency is 12 µM (active).

Turning to `Cc1ccc(S(=O)(=O)N2CCCc3cc(NS(=O)(=O)c4cc(C)ccc4C)ccc32)cc1`, the Potency result was “inactive”. Turning to `CCOc1ccc(OCC)c(NC(=O)c2cc(C)nc3c2c(C)nn3-c2cccc(Cl)c2C)c1`, the Potency result is “inactive”.

Take `CCc1ccccc1NC(=O)Cn1c(=O)n(-c2cccc(C)c2)c(=O)c2c1c1cc(OC)ccc1n2C`: the Potency entry was “inactive”. As to `CC1CCN(C(=S)c2cccc(O)c2)CC1`, the Potency entry was “inactive”. Still for that read-out and setting: as for `COc1cccc(OC)c1OCCN1CCN(C(=O)c2ccco2)CC1`, the entry is “inactive”; as for `O=C(NCCc1csc(-c2ccccc2)n1)c1ccccc1F`, 26.9 µM (active); as for `Nc1cc(C(F)(F)F)ccc1N1CCOCC1`, “inactive”. Same read-out and setting: as for `COC(=O)c1ccc(NC(=O)c2cnn(-c3ccc(Cl)cc3)c2C2CCN(C(=O)OC(C)(C)C)CC2)cc1`, the entry is “inactive”; as for `Cc1cc(C)c2c(=O)[nH]c(SCC(=O)Nc3ccc(Br)cc3)nc2n1`, “inactive”. On the same count and under the same terms, as for `O=[N+]([O-])c1ccc(S(=O)(=O)Nc2cccc(-c3ccc(N4CCCC4)nn3)c2)cc1`, the figure is 12 µM (active); as for `COc1ccc(C)cc1NC(=O)CCc1c(C)nn(-c2ccc(N3CCOCC3)nn2)c1C`, “inactive”. As for `COc1ccc(/C(C)=N\NC(=O)c2ccc(-c3ccccc3)cc2)c(F)c1`, the Potency result was “inactive”. Same read-out and setting: as for `CCN1CCN(c2nc(Nc3cccc(F)c3)nc(N)c2[N+](=O)[O-])CC1`, the entry is “inactive”; as for `COc1ccc2nc(/N=C(\N)NC(=O)Nc3ccccc3)nc(C)c2c1`, 26.9 µM (active). Still for that read-out and setting: as for `CS/C(=C\C(=O)c1ccco1)Nc1ccccc1Cl`, the figure is 3.79 µM (active); as for `COc1ccc(-c2cc(-c3ccc(F)cc3)nc3c2COc2ccccc2-3)cc1`, “inactive”. As to `Cc1ccc(C(=O)NNC(=O)c2cc3cc4ccccc4nc3s2)cc1`, the Potency entry is “inactive”. In the case of `CN1C2CCC1/C(=C\c1ccccc1Cl)C(=O)/C2=C\c1ccccc1Cl`, the Potency result was “inactive”. Still for that read-out and setting: as for `O=c1c2cc(Br)ccc2nc(-c2cccc(Cl)c2)n1O`, the entry is “inactive”; as for `Cc1cccn2c(=O)c3cc(C(=O)NC(C)c4ccccc4)c(=N)n(CCCO)c3nc12` (stereo not given), “inactive”; as for `C/C(=N\NC(=O)c1cccnc1)c1ccc(-c2ccccc2)cc1`, “inactive”. As to `CN(C)S(=O)(=O)c1cc(C(=O)Nc2ccn(C)n2)c(Cl)cc1Cl`, the Potency entry was “inactive”.

On to `Cc1nn(C)cc1/C=C1\CCC/C(=C\c2cn(C)nc2C)C1=O`, for which the Potency is 26.9 µM (active). For the compound `CCOc1ccc(S(=O)(=O)Nc2nc3cc(OC)ccc3s2)cc1`, the Potency result was “inactive”. Still for that read-out and setting: as for `Cc1cc([N+](=O)[O-])ccc1NC(=O)C1CCCO1` (stereo not given), the entry is “inactive”; as for `CCCCc1cc(=O)oc2c(C)c(OCC(=O)N3CCC(C(N)=O)CC3)ccc12`, “inactive”; as for `COC(=O)c1ccc(/C=C2/C(=O)Oc3ccccc32)cc1`, 2.69 µM (active).

Turning to `Cc1ccc(NC(=O)Nc2sc3nc4n(c(=O)c3c2C)CCC(C)CC4)c(Cl)c1` (stereo not given), the Potency result is “inactive”. Take `COc1ccc(Br)cc1CNC(=O)c1cc(=O)[nH]c2ccc(S(=O)(=O)N3CCCC3)cc12`: the Potency entry was “inactive”. The same measure, in the same setting: as for `Cc1ccc(F)cc1NC(=O)c1ccc2c(c1)OCO2`, the entry is “inactive”; as for `COc1cccc(C2Nc3cccc4cccc(c34)N2)c1`, 26.9 µM (active). In the case of `COC(=O)Cc1cc(=O)oc2c(C)c(O)ccc12`, the Potency result is “inactive”. Regarding `Cc1ccc(C)c(N2CCN(C(=O)CN3C(=O)COc4ccc(S(=O)(=O)N5CCCCCC5)cc43)CC2)c1`, the Potency result was “inactive”.

On to `c1ccc(Nc2nc(-c3ccncc3)cs2)nc1`, for which the Potency was 4.78 µM (active). The same measure, in the same setting: as for `CCCn1c2ccccc2c2cnn(CC(=O)N3CCCC(C(=O)OCC)C3)c(=O)c21` (stereo not given), the entry is “inactive”.

For the compound `COc1ccc(CCNc2nc3c(-c4cccc(F)c4)nnn3c3ccccc23)cc1OC`, the Potency result is “inactive”.

As for `COc1cccc(OC)c1C(=O)Nc1ccc2c(c1)n(C)c(=O)n2C`, the Potency entry is “inactive”. For `Cc1cccc(N=Nc2c(C)[nH]n(-c3ccccc3)c2=O)c1`, the Potency was 19 µM (active).

Consider `Cc1ccc(/C=N/NC(=O)c2sccc2OCc2ccc(F)cc2)cc1`, for which the Potency is 1.35 µM (active). The same measure, in the same setting: as for `CCOc1ccc(OCC)c(NC(=O)CN(c2ccc(C)cc2)S(=O)(=O)c2c(C)n[nH]c2C)c1`, the entry is “inactive”; as for `COc1ccc(OCc2ccc(-c3nc(C#N)c(N4CCN(c5ccccc5)CC4)o3)o2)cc1`, “inactive”; as for `CSCCC(NC(=O)COc1ccccc1)C(=O)N(C)CC(=O)Nc1ccc(C)cc1` (stereo not given), “inactive”. Consider `Cc1cc(NC(=O)[C@H](C)NC(=O)c2ccco2)ccc1Br`, for which the Potency result is “inactive”. For `CC(=O)N1CCc2cc(Br)cc(S(=O)(=O)CCC(=O)NCCc3ccc(Cl)cc3)c21`, the Potency entry is “inactive”. Same read-out and setting: as for `N#CCC(=O)NC1CCC(CC2CCC(NC(=O)CC#N)CC2)CC1` (stereo not given), the entry is “inactive”. For `COc1ccc(Cn2c(=O)c3oc4ccccc4c3n(CC(=O)Nc3ccc(F)cc3F)c2=O)cc1`, the Potency result is “inactive”. `Cc1ccc2cc(/C=N/Nc3ccc(C(=O)O)cc3)c(Cl)nc2c1`: the Potency is 0.151 µM (active). Regarding `C/C(=N\NC(=O)c1cccnc1)c1ccc(-n2ccnc2)cc1`, the Potency result was “inactive”. Same read-out and setting: as for `COc1cc(C(=O)NCC2(c3ccccc3)CCCC2)ccc1OC(C)C`, the entry is “inactive”; as for `O=C(CSc1nc(=O)n2ccccc2n1)Nc1ccc2c(c1)OCCO2`, “inactive”; as for `Cc1ccc(C)c(Cn2c(C(=O)O)c(CNCc3cccs3)c3ccccc32)c1`, “inactive”. Same read-out and setting: as for `C/C(=N\Nc1ncc(Cl)cc1Cl)c1ccc(S(=O)(=O)NCc2ccco2)cc1`, the figure is 16.9 µM (active); as for `COc1ccc(/C=N/NC(=O)C2CC2)c(OC)c1OC`, “inactive”; as for `COc1ccc(NC(=O)N2CCCC(C(=O)Nc3ccccc3OC)C2)cc1` (stereo not given), “inactive”. On the same count and under the same terms, as for `COC(=O)c1c(NC(=O)c2ccc(Cl)c(Cl)c2)sc2c1CCCC2`, the entry is “inactive”; as for `CN(C(=O)COc1nnc(-c2cccs2)c(-c2cccs2)n1)c1ccccc1`, “inactive”; as for `COc1ccc(NC(=O)c2ccco2)cc1NC(=O)COc1ccc(C)c(C)c1`, “inactive”. Consider `Cc1ccc(NC(=O)c2cccs2)cc1S(=O)(=O)N(C)C`, for which the Potency is 15.1 µM (active). For the compound `Brc1cc(Br)c(Oc2cc(Br)c(Br)cc2Br)cc1Br`, the Potency result is “inactive”. Regarding `CCOc1cccc2cc(C(=O)OCC(=O)Nc3c(C)cccc3CC)c(=O)oc12`, the Potency is 15.1 µM (active). Still for that read-out and setting: as for `O=C(O)CCn1c(O)c(C=C2N=c3ccccc3=N2)sc1=S`, the figure is 1.07 µM (active).

`CCOc1ccccc1NC(=O)CN1CCN(S(=O)(=O)c2ccc(Br)cc2)CC1`: the Potency result is “inactive”. The same measure, in the same setting: as for `CCOc1cc(/C=C2\C(=N)N3N=C(C)SC3=NC2=O)ccc1OCCOc1ccccc1`, the entry is “inactive”. The same measure, in the same setting: as for `Cc1cc2c(cc1S(=O)(=O)CCC(=O)Nc1ccc(OC(F)(F)F)cc1)OCC(=O)N2`, the entry is “inactive”; as for `COc1ccc(/C=C/C(=O)N2CCCC2)cc1OC`, “inactive”; as for `Cc1ccc(S(=O)(=O)NNC(=S)NC(C)(C)C)cc1`, “inactive”. In the case of `COC(=O)Cn1cnc2scc(-c3ccc(C)c(C)c3)c2c1=O`, the Potency entry is “inactive”. Consider `Cc1ccc2c(Cl)c(C(=O)Nc3nn[nH]n3)sc2c1`, for which the Potency is 16.9 µM (active). `COn1c(-c2ccc(Cl)cc2Cl)nc2ncccc21`: the Potency result was “inactive”. On to `CNC(=O)c1nnc(Cc2ccc(Cl)cc2)o1`, for which the Potency entry was “inactive”. As for `C/C(=N\NC(N)=S)c1cccnc1`, the Potency result was “inactive”. As to `CC12CCC(C(=O)N3CCN(c4ncccn4)CC3)(c3nc4ccccc4nc31)C2(C)C` (stereo not given), the Potency result is “inactive”.
